Assay results reported in PubChem BioAssay (NCI).
Compounds without any hit were thinned out: in the full panel of roughly 83,000, 20% have a hit.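 96-well plates, one dose, 48 hours. Percent growth reported; active if below 10.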 Calls of active or inactive are those of the source.

The molecules below were run on UACC-257 melanoma (assay: NCI-60 one-dose screen, 48 h (100 = growth as untreated, 0 = no growth, -100 = all killed)). Conditions: 10 µM unless noted.

SMILES	growth
CC(c1cc(Cl)ccc1O)c1cc(Cl)ccc1O	33% (inactive)
CSc1ccc2c(c1)N(CCC1CCCCN1C)c1ccccc1S2 (configuration not stated)	32.8% (inactive)
O=C1C2C3C=CC(O3)C2C(=O)N1Nc1ccccc1 (configuration not stated)	104% (inactive)
Oc1[nH]c2ccccc2c1/C=c1/ccc2c(c1)N=C(c1cc(F)cc(F)c1)N=2	98.7% (inactive)
CCC1=C(c2ccc(OC)cc2)C(C)(C)Oc2c1ccc(O)c2CN1CCCC1	-16.1% (active)
Nc1ccc2c3c(cccc13)-c1ccccc1-2	104% (inactive)
CC[C@]1(O)CC2CN(CCc3c([nH]c4ccccc34)[C@@](C(=O)OC)(c3cc4c(cc3OC)N(C)[C@H]3[C@@](O)(C(=O)OC)[C@H](OC(C)=O)[C@]5(CC)C=CCN6CC[C@]43[C@@H]65)C2)C1 (some centres not stated)	61.9% (inactive)
Cc1cc(CC(=O)O)n(C)c1C(=O)c1ccc(Cl)cc1	104% (inactive)
Nc1ccc(S(=O)(=O)Nc2ncccn2)cc1	105% (inactive)
CC1CC(C)/C(=N/NC(N)=O)C(C(O)CC2CCC(=O)NC2=O)C1 (configuration not stated)	54.9% (inactive)
O=C(/C=C/c1cc2ccccc2[nH]c1=O)c1ccc(Cl)cc1	45.3% (inactive)
CSc1nc2c(c(=O)[nH]1)C(c1ccc(Cl)cc1)C1=C(N2)/C(=C/c2ccc(Cl)cc2)CNC1 (configuration not stated)	81.9% (inactive)
CO[C@H]1/C=C/O[C@@]2(C)Oc3c(C)c(O)c4c(O)c(c(/C=N/N5CCN(C)CC5)c(O)c4c3C2=O)NC(=O)/C(C)=C\C=C\C(C)[C@H](O)[C@@H](C)[C@@H](O)[C@@H](C)[C@@H](OC(C)=O)[C@@H]1C (some centres not stated)	103% (inactive)
COc1ccc(-n2nnc(C(=O)O)c2-c2cc(OC)c(OC)c(OC)c2)cc1	102% (inactive)
O=C(Nc1ccc(OCc2nnc(-c3ccccc3)o2)c(F)c1)Nc1ccc(Cl)c(C(F)(F)F)c1	28.3% (inactive)
Cc1cc(C(C)(C)C)cc(C)c1CC1=NCCN1	106% (inactive)
COc1ccc(-c2csc(NC(=O)c3cc(OC)c(OC)c(OC)c3)n2)cc1	98.5% (inactive)

Each molecule was assayed on M14 melanoma in the same assay as above. Conditions: 10 µM unless noted.

SMILES	growth
CC(c1cc(Cl)ccc1O)c1cc(Cl)ccc1O	22.7% (inactive)
COc1cc2c(cc1OCCCOc1ccc(-c3cc4ccccc4c4ccccc34)cc1)N=C[C@@H]1CCCN1C2=O	-34.2% (active)
COc1cc2c(cc1OCCCCCn1c(-c3ccc(OCc4ccccc4)cc3)nc3cc(N4CCOCC4)ccc31)N=C[C@@H]1CCCN1C2=O	9.2% (active)
CSc1ccc2c(c1)N(CCC1CCCCN1C)c1ccccc1S2 (configuration not stated)	-57.9% (active)
O=C(CSc1nnc(Nc2ccccc2)s1)NCCc1ccc(F)cc1	103% (inactive)
CCC(c1ccccc1)c1noc(CCN(CC)CC)n1 (configuration not stated)	96.7% (inactive)
Cn1c(=O)c2c(nc(Br)n2CCC(=O)Nc2ccc(F)cc2)n(C)c1=O	96.3% (inactive)
CCC1=C(c2ccc(OC)cc2)C(C)Oc2cc(OC(C)=O)ccc21 (configuration not stated)	83.4% (inactive)
O=C1C2C3C=CC(O3)C2C(=O)N1Nc1ccccc1 (configuration not stated)	104% (inactive)
Cc1cc(C)n2nc(SCC(=O)Nc3sc4c(c3C(N)=O)CCC4)nc2n1	102% (inactive)
COc1ccc(Nc2ccnc(NCCCNc3ccnc4cc(Cl)ccc34)n2)cc1	-91.9% (active)
Oc1[nH]c2ccccc2c1/C=c1/ccc2c(c1)N=C(c1cc(F)cc(F)c1)N=2	58.2% (inactive)
CN(C)c1ccc(/C=C(\C#N)c2nc3ccccc3c(=O)[nH]2)cc1	97.3% (inactive)
Cc1cccc(Cl)c1NC(=O)c1ccc2nc(NC(=O)NC3CC(C)(C)NC(C)(C)C3)sc2c1	93.6% (inactive)
CCC(=O)Nc1ccccc1C#C/C=C\C#Cc1ccccc1C(F)(F)F	40.5% (inactive)
Nc1ccc2c3c(cccc13)-c1ccccc1-2	90.2% (inactive)
CC[C@]1(O)CC2CN(CCc3c([nH]c4ccccc34)[C@@](C(=O)OC)(c3cc4c(cc3OC)N(C)[C@H]3[C@@](O)(C(=O)OC)[C@H](OC(C)=O)[C@]5(CC)C=CCN6CC[C@]43[C@@H]65)C2)C1 (some centres not stated)	-15.6% (active)
COc1ccc(/C=N/NC(=O)c2ccc(S(C)(=O)=O)cc2)cc1OC	99.4% (inactive)
C=CCCCCCCCCC(=O)[O][Sn]([CH2]CCC)([CH2]CCC)[CH2]CCC	-91.1% (active)
Cc1cc(CC(=O)O)n(C)c1C(=O)c1ccc(Cl)cc1	106% (inactive)
